Luciferase inh – Photinus pyralis luciferase inhibition. purified P. pyralis luciferase, luminescence, biochemical. 2.5% of 76,000 active. Potency, µM (highest dose often 115 µM), most hits filed as inhibitors. P08659. AID 1347043; note: nearly all actives have a fitted effect of over 65% in size
Target sequence (P08659 whole entry, looked up): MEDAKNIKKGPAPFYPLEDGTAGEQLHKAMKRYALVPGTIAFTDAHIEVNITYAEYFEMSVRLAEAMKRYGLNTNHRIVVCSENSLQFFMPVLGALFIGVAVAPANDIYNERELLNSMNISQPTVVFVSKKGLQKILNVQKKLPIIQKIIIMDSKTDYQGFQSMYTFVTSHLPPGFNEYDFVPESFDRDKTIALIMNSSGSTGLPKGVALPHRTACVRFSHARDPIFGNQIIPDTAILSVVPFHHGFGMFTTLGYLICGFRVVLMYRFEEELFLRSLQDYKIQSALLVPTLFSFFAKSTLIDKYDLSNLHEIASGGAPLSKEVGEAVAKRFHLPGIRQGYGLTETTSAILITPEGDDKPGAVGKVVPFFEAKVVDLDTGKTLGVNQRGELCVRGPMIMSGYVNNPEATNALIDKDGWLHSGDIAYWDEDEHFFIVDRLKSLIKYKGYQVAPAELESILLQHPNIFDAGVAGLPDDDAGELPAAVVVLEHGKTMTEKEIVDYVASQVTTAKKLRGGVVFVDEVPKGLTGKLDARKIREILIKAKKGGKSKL
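Cell-free enzyme assay, 10nM P. pyralis luciferase, luciferin and ATP each at 10uM. Inhibition profiled over a 6-point titration, read as luminescence.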
NPR1 antag – antagonists of human natriuretic peptide receptor Npr1; P16066; HEK293 hNpr1 GloSensor cGMP, ANP-stimulated luminescence; Potency, µM (titrated, usually from 46.3 µM), inactives show top-dose activity change, negative = inhibition, actives largely listed as inhibitors; 1.6% of 76,000 active; calls by dose curve; note: nearly all actives have a fitted effect of over 60% in size
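HEK293 cells stably expressing human Npr1 and cGMP GloSensor pGS-40F, loaded 2 h with 2% GloSensor reagent, given compound 30 min at room temperature. Luminescence read before and 20 min after 0.1 nM hNppA.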
HEK293 tox – cytotoxic compounds in HEK 293 cells; HEK 293 viability, ATP luminescence (CellTiter-Glo), 48-72 h; Potency, µM (series often up to 115 µM), without a hit: at the highest dose activity change, negative = cytotoxicity, usual class: inhibitors; 6.6% of 94,000 active; note: nearly all actives have a fitted effect of over 60% in size
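ATP-coupled CellTiter-Glo luminescence served as viability read-out, recorded 10 min after reagent addition at room temperature. HEK 293 cells, 250 cells/well, had been incubated with pintool-transferred compound for 48 or 72 hr at 37 degree Celsius.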
3T3 cytotox – kills NIH 3T3 cells | Potency, µM (highest dose often 96.7 µM), inactives show at the top dose activity change, negative = cytotoxicity, hits mostly inhibitors | 4.3% of 94,000 active | AID 1345082 | NIH 3T3 viability, CellTiter-Glo ATP luminescence, 48-72 h; note: nearly all actives have a fitted effect of over 55% in size
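Mouse fibroblast NIH 3T3 cells, 400 per well, received compound via pintool and were incubated for 48 or 72 hr prior to CellTiter-Glo ATP luminescence measurement.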
GPT2 inh – blocks human glutamate pyruvate transaminase 2; Potency, µM (series often up to 57.7 µM), inactives show top-dose activity change, negative = inhibition, actives largely listed as inhibitors; Recombinant GPT2, coupled pyruvate oxidase/HRP Amplex Red fluorescence; 0.25% of 100,000 active; AID 1671188; note: nearly all actives have a fitted effect of over 60% in size
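Recombinant GPT2 (10ng/uL) with 250uM a-KG and 2mM L-alanine, 30 min at room temperature, in HEPES pH 7.5 buffer. Pyruvate detected by pyruvate oxidase/HRP/Amplex Red fluorescence after 30 min in the dark; AOA (50uM) as positive control.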
* marks the source's active call; other numbers are inactive results; i = inactive; ? = inconclusive; . = not tested or not shown; [ ] = remark or other dose. Most compounds without a hit are left out; they make up all but 10% or so of the library. Unless noted, calls come from the whole dose curve; as a rule, active = well fitted curve in the direction sought with a large enough effect; inconclusive = small, poorly fitted or top-dose-only effect, or another doubt; inactive = no such curve, though single readings can be large; an effect the other way counts as inactive or inconclusive. % is set by controls: 0 for no effect and ±100 for the full control effect; potency is the fitted concentration of half-maximal effect.

SMILES	Luciferase inh	NPR1 antag	HEK293 tox	3T3 cytotox	GPT2 inh
O=C(COc1cccc(-n2cnnc2)c1)NC1CCCc2c1[nH]c1ccccc21 (configuration not stated)	i	0.4%	?	?	i
COc1cc(CN2CCC(C)(NC(C)=O)CC2)cc(NCc2ccccc2)c1	i	1.7%[70.6 µM]	?	-9.7%[138 µM]	0.0%[88.5 µM]
CC[S+](=O)([O-])N1C[C@@H](CO)[C@@H]2Oc3c(F)cccc3[C@@H]21	.	.	-31.7%	?	.
O=C1COc2ccc(OCc3cccnc3)nc2CN1CCOc1ccccc1	i	?	?	?	i
O=C(COc1ccccc1)N[C@H]1CO[C@H]2[C@@H]1OC[C@@H]2n1nnnc1Oc1ccc(-n2cncn2)cc1	i	2.0%	3.5%	-22.8%	-23.6%
O=C(c1ccc(F)c(Cl)c1)N1CCN(c2cc(-c3ccccc3)[nH]n2)CC1	i	-29.2%	?	?	i
O=C(NCc1ccnc2[nH]ccc12)c1ccc2ccccc2n1	?	?	89.1µM*	?	3.4%[88.5 µM]
CC1(C(=O)NCC2CC2)CCc2cnc(NCc3ccccc3)nc21 (configuration not stated)	i	-3.9%[70.6 µM]	39.8µM*	?	-6.0%[88.5 µM]
Cc1noc2c(-c3cccnc3NC3CCN(C)CC3)cc(-c3ccc(Cl)cc3)nc12	i	-1.8%[70.6 µM]	89.1µM*	22.4µM*	3.7%[88.5 µM]
CN1CCN(C(=O)C[C@@H]2CCNC[C@@H]2Cc2cc(-c3ccc(C(C)(C)C)cc3)on2)CC1	i	16.2%	?	79.4µM*	-11.3%
COc1cccc(-c2cc(C(=O)NCc3c(C)cc(C)[nH]c3=O)c3c(c2)N(C(C)C)CCO3)c1OC	i	0.7%	79.4µM*	?	0.2%
CC(=O)NC1CCN(Cc2cccc(-c3cccc(C)c3)c2)CC1	.	.	?	100µM*	i
COc1ccccc1Nc1ccnc(N2CCC(NC(=O)Cc3cccc(Cl)c3)CC2)n1	.	.	?	31.6µM*	i
CN1C(=O)C2(CCN(C(=O)CCC3CCCCC3)CC2)c2ccccc21	i	-4.3%	44.7µM*	?	?
CN(Cc1cccnc1)c1nc2c(c(=O)[nH]1)CCN(Cc1ccc(Br)o1)CC2	i	-14.4%	?	?	i
Cc1cccc(-c2ccccc2C=O)c1	.	.	-9.7%[230 µM]	3.4%[174 µM]	3.4%[88.5 µM]
Cc1ccc(NC(=O)N2CCCC2c2nncn2C2CCCC2)c(C)c1 (configuration not stated)	i	2.7%	18.3%	i	i
CC(=O)NCCCC(=O)N1CCC2(CC1)CC(NC(C)=O)c1ccccc1O2 (configuration not stated)	.	.	-3.8%	i	-9.6%
CN1CCN(C[C@@H]2CN(C(=O)c3ccc4ccccc4c3)C[C@@H]2CO)CC1	i	2.6%	-3.3%	-11.6%	?
O=C(NC1CCC1)c1ccc2c(c1)C1(CCN(CC3CC3)C1)CN2Cc1ccccc1 (configuration not stated)	i	-13.5%[70.6 µM]	56.2µM*	?	-8.5%[88.5 µM]
COCCNc1ncc(-c2ccc(F)cc2)c2c1OCC2	15.8µM*	0.7%[70.6 µM]	?	?	i
O=C1Nc2ccccc2CN(Cc2ccc(C(F)(F)F)cc2)C12CCNCC2	.	.	28.2µM*	22.4µM*	4.8%
COc1ccc(-c2cc(-c3ccncc3)c3cncn3c2)cn1	i	-3.4%[70.6 µM]	?	?	-14.0%[88.5 µM]
CC1=C[C@@H](CNCc2ccncc2)[C@H](C(C)C)C[C@H]1Cc1nnc(-c2ccccc2F)o1	i	?	20µM*	?	i
Cn1cncc1CNC(=O)c1nc(-c2cccc(N3CCOCC3)c2)cc2c1ccn2C	i	-12.9%[70.6 µM]	?	50.1µM*	-4.4%[88.5 µM]
SMILES	Luciferase inh	NPR1 antag	HEK293 tox	3T3 cytotox	GPT2 inh
Fc1ccc(-c2ccc3ncc(Nc4ccncc4)n3n2)cc1	i	-2.1%[70.6 µM]	100µM*	?	-1.2%[88.5 µM]
Cc1[nH]c2c(c1C(=O)N1CCCC(CCc3ccc(F)cc3)C1)C(=O)CCC2 (configuration not stated)	i	?	31.6µM*	?	-20.0%
O=C(c1ccco1)N1CCN(C2CCC3(CCNCC3)CC2)CC1	i	6.6%	-15.7%	-11.5%	4.0%
C[S+](=O)([O-])c1cccc(NC(=O)Cc2c[nH]c3ncc(-c4cccnc4)cc23)c1	i	8.6%[70.6 µM]	?	35.5µM*	-8.9%[88.5 µM]
c1ccc(NCCN2CCCC2)cc1	.	.	i	i	i
Cc1ccc(S(=O)(=O)N[C@H]2CO[C@H]3[C@@H]2OC[C@@H]3Nc2nccc(C(C)(C)C)n2)cc1	?	3.55µM*	25.1µM*	?	-5.7%[88.5 µM]
COc1ccccc1-c1cccc(CN2CCC(NC(=O)C3CCCC3)CC2)c1	.	.	?	?	4.3%
CC(C)CN1C(=O)c2cccn2CC1CNC(=O)c1n[nH]c(=O)c2ccccc12 (configuration not stated)	i	0.5%	0.5%	i	i
COc1cccc(CN2Cc3cc(NC(=O)c4ccc([N+](=O)[O-])cc4)ccc3OCC2=O)c1OC	i	?	39.8µM*	?	3.9%
CCCNC(=O)[C@@H]1Cc2cn(Cc3nccn3C)c3cccc(c23)[C@H](CC(C)C)N1	i	-2.4%[70.6 µM]	44.7µM*	100µM*	-3.1%[88.5 µM]
Cc1ccc(-c2ccc(C=O)cc2)cc1Cl	.	.	?	?	1.7%[88.5 µM]
COc1ccc(-c2cc(-c3ccc4cn[nH]c4c3)cn3cncc23)cn1	?	-17.2%[70.6 µM]	?	44.7µM*	-9.1%[88.5 µM]
CC(C)CCN1CCc2c(n(CCOc3ccccc3)n(-c3ccccc3)c2=O)C1	i	-28.8%[70.6 µM]	?	100µM*	i
O=C(NCCN1CCOCC1)C1CCc2nnc(-c3ccc(F)cc3)n21 (configuration not stated)	.	.	-1.4%	-12.1%	i
O=C(c1cccc(Cl)c1)N1CCC2(CC1)CCN(Cc1cccs1)c1ccccc1O2	i	-5.1%	28.2µM*	?	i

Source: PubChem BioAssay
